Screening results deposited in PubChem BioAssay by The Scripps Research Institute Molecular Screening Center.
ssDAF12 agonist: S. stercoralis DAF-12 nuclear receptor activators, primary screen, cell-based, luminescence, HEK293, GRIP1 co-expression, lit1-tk-luc; activation, % at 6.8 µM; AID 652126, 2013; HEK293 ssDAF-12/GRIP1 lit1-tk-luc reporter; % of 3 µM dafachronic acid response; 370,000 compounds, 1% hits;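 active = activation above the mean over all tested compounds plus 3 SD, cut at about 0.9% in these data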;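 also: 0% = DMSO-only wells and 100% = 3 µM delta7-dafachronic acid wells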
hgDAF-12 ag: H. glycines DAF-12 receptor agonists, primary screen, cell-based, luminescence, HEK293, GAL4 fusion, UAS-luciferase; Nuclear hormone receptor DAF-12 (Heterodera glycines), GAL4 fusion; HEK293 GAL4-hgDAF12 UAS-luciferase reporter, agonist luminescence; normalized to butyrate control; activation, % at 6.8 µM; 370,000 compounds, 1.8% hits; AID 687014, 2013;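 active = activation above a cutoff set at the mean of all screened compounds plus 3 SD, cut at about 10% in these data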;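 also: 0% = DMSO wells and 100% = sodium butyrate wells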
SMARCA2 activ: SMARCA2 (BRM) function activators, primary screen, cell-based, luminescence, high throughput; MG213 cells, MMTV-luciferase reporter, dexamethasone, overnight; activation, % at 9.1 µM; 370,000 compounds, 1% hits; AID 652017, 2013; in the data active = activation above about 7.8%;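 also: 0% = vehicle wells and 100% = reference activator wells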
hcDAF12 agonist: H. contortus DAF-12 nuclear receptor activators, primary screen, cell-based, luminescence, HEK293, lit1-tk-luc reporter. 370,000 compounds, 1.4% hits. activation, % at 6.8 µM. HEK293 hcDAF-12 lit1-tk-luc reporter; 0% DMSO, 100% Δ7-dafachronic acid;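 active = activation above the mean of all tested compounds plus 3 SD, cut at about 5.5% in these data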;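 also: 100% = response to 3 µM Δ7-dafachronic acid high control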
DAX1 inh: DAX1 (NR0B1) inhibitors on StAR promoter, primary screen, cell-based, luminescence, SF-1 (NR5A1), full-length DAX-1 | 370,000 compounds, 1.1% hits | HEK293T StAR-luciferase reporter, SF-1/DAX-1 repression relief | inhibition, % at 6.8 µM | AID 652010, 2013;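 active = inhibition above the mean over all tested compounds plus 3 SD, cut at about 3.6% in these data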;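 also: 0% = DAX-1 cells with DMSO and 100% = cells lacking DAX-1 with DMSO; higher inhibition means more luminescence from relief of DAX-1 repression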
The depositor's hits bear a star; . = no result shown; ! = repeats disagree. Hits are enriched below; roughly 4.2% of the tested compounds scored in any of these assays.

SMILES	ssDAF12 agonist	hgDAF-12 ag	SMARCA2 activ	hcDAF12 agonist	DAX1 inh
Fc1ccccc1CSc1nc2ccccc2[nH]1	0.5	11.5*	5.5	5.0	3.2
COc1ccc2occ(C(=O)c3ccc(N)cc3)c2c1	-0.7	8.5	0.8	1.0	1.0
Cc1cc(NC(=O)Nc2ccc3c(ccn3C)c2)sn1	-0.8	11.4*	5.8	0.9	1.4
COc1ccc(-c2cc(C(=O)NN=Cc3cccn3C)[nH]n2)cc1	-1.6	7.8	0.7	-1.4	0.5
Cc1cc(-c2ccccc2)nc(N/N=C/c2ccc(O)cc2)n1	-0.8	3.3	1.1	-0.7	3.9*
O=C(NCCc1cn2ccccc2n1)c1ccc(Br)o1	-1.1	6.0	-1.9	-1.3	1.1
CCOC(=O)c1cc2c(s1)-c1ccccc1CC2	0.8	4.8	5.6	6.4*	2.0
O=C(CSc1nc(=O)n2ccccc2n1)Nc1cccc2ccccc12	1.0*	1.6	-3.1	1.7	0.8
COCCNc1nc2cc(-c3ccccc3OC)sc2c(=O)n1C	-1.3	3.5	-1.6	-2.4	0.6
Cc1cc(Br)cn2c(Cc3cccc(Cl)c3)c(C3CCCCC3)nc12	-0.6	0.0	-1.9	-0.1	0.1
COc1ccc(NC(=O)O/N=C/c2ccccc2)cc1	-1.3	11.4*	4.5	1.6	0.9
Cn1c(-c2cccs2)nc2ccccc21	-0.2	11.4*	3.8	2.4	2.2
CCOc1ccc(-n2c(SCC(=O)Nc3ccc(S(=O)(=O)Nc4nccs4)cc3)nnc2-c2ccccc2)cc1	-0.6	2.3	3.6	0.1	-1.2
O=C1N(CCCO)CCC12CCC(c1ccccc1)CC2 (stereo not drawn)	-0.5	5.6	-1.5	-1.6	0.0
CC(C)CNC(=O)OCc1cn(Cc2ccc(C(F)(F)F)cc2)nn1	-1.1	-2.1	-1.3	-1.4	0.2
COc1ccccc1NC(=S)NNC(=O)c1nn(C)c(C)c1Br	-0.4	12.3*	4.8	2.9	0.8
Cc1sc(NC(=O)c2ccco2)c(CN2CCN(Cc3ccccc3)CC2)c1C	-1.0	3.3	-3.9	-1.1	-0.3
N#Cc1cccnc1N1CCN(C(C(=O)NC2CCCC2)c2ccc(F)cc2)CC1 (stereo not drawn)	-0.8	-0.9	-1.9	-2.7	-0.5
CCCCN(CCCC)CCNC(=O)c1cn(CC)c2ccc(S(=O)(=O)N3CCCC3)cc2c1=O	-0.9	1.5	-0.3	1.4	4.5*
O=C(COC(=O)c1c(F)cccc1Cl)NCC1CCCCC1	-0.9	11.1*	0.1	-0.1	0.1
COCCCN1C(=O)[C@H](CC(=O)N2CCOCC2)[C@]2(C(=O)OC)CCCCC=C12	-0.7	-2.3	-1.7	0.1	0.0
CCC[C@H]1[C@@H](OC(=O)N2CCCC2)CC[C@@]23CCCN2C(=O)CCC[C@@H]13	-1.4	2.8	.	-2.1	.
COc1cccc(/C=C/C(=O)c2ccc3c(c2)OCCO3)c1OC	-0.7	10.5*	3.3	0.0	0.3
Cn1c(O)c(N=Nc2ccccc2)c2ccccc21	1.2*	0.3	-3.0	4.0	-0.3
C=CCOc1cccc(/C=N/NC(=O)CN(c2cc(Cl)ccc2OC)S(=O)(=O)c2ccc(C)c([N+](=O)[O-])c2)c1	1.0*	0.1	-1.2	0.6	0.3
COc1ccc(NC(=O)C/C(C)=N/NC(=O)C(=O)NC(C)C)c(OC)c1	-1.0	-2.2	7.9*	-1.0	-0.1
COC(=O)[C@]12C[C@H](CC(=O)NCCC(C)C)C(=O)N(Cc3ccco3)C1=C[C@H](C(C)C)O[C@@H]2C1CC1	-0.9	3.8	-2.3	-3.2	-0.1
COc1cc2c(cc1NC(=O)C(C)N1CCN(S(=O)(=O)c3ccc(C)c(C)c3)CC1)oc1ccccc12 (stereo not drawn)	-0.1	2.5	-1.8	3.9	-0.1
O=C(COC(=O)c1cccc(F)c1)Nc1cccc(S(=O)(=O)N2CCOCC2)c1	-0.9	0.7	-2.6	1.0	1.1
